{
  "source": "the supplement of paper PMC4894684",
  "note": "Structures can show the parent of a compound that is named as a salt. ± gives the standard deviation of the averaged measurements.",
  "data": [
    {"tested_on": "Toxoplasma gondii RH (in HFF)", "experiment": "parasite growth relative to the screen mean (all compounds = 100%); higher = less inhibition of parasite growth", "conditions": "5 µM; 72 h; oxygen 21 %", "outline": "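Confluent human foreskin fibroblasts in 96-well plates received library compounds by pin transfer at 5 µM final, taken from 10 mM DMSO stocks. Within 2 h the cells were infected with RH β-Gal–GFP Toxoplasma at MOI 1:5 and cultured 72 h at 21% O2. A CPRG β-Gal assay read against in-plate standard curves gave parasite number, and growth is stated relative to the screen mean, where all compounds = 100%, averaged across two screens.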", "units": {"parasite growth": "%"}, "values": [
      {"smiles": "C[C@H](N)Cn1ccc2cc(F)c(Cl)cc21", "note": "[Ro 60-0175 fumarate]", "parasite growth": "115 ± 28"},
      {"smiles": "CC[C@@]1(O)C(=O)OCc2c1cc1n(c2=O)Cc2cc3ccccc3nc2-1", "note": "[Camptothecin]", "parasite growth": "181 ± 36"},
      {"smiles": "C[C@H]1CCC/C=C/[C@@H]2C[C@H](O)C[C@H]2[C@H](O)/C=C/C(=O)O1", "note": "[Brefeldin A]", "parasite growth": "< 0"},
      {"smiles": "CCN(CC)CCO[C@H]1CC[C@@]2(C)C(=CC[C@@H]3[C@@H]2CC[C@]2(C)C(=O)CC[C@@H]32)C1", "parasite growth": "79.6 ± 24"},
      {"smiles": "O=C1Nc2cc(Cl)c(Cl)cc2N2CCNCC12", "note": "(stereo not drawn)", "parasite growth": "176 ± 7.8"},
      {"smiles": "c1ccc2c(c1)[I+]c1ccccc1-2", "note": "[Diphenyleneiodonium chloride]", "parasite growth": "< 0"},
      {"smiles": "O=C(Cc1ccc(Cl)c(Cl)c1)N1CCCCC1CN1CCCC1", "note": "(stereo not drawn)", "parasite growth": "82.1 ± 15"},
      {"smiles": "O=C(N[C@H]1CN2CCC1CC2)c1ccc(Cl)cc1", "parasite growth": "146 ± 25"},
      {"smiles": "CC[N+](CC)(CCCNC1=CC(=O)C(NCCC[N+](CC)(CC)Cc2ccccc2)=CC1=O)Cc1ccccc1", "note": "[Benzoquinonium dibromide]", "parasite growth": "129 ± 29"},
      {"smiles": "NCc1cc(O)no1", "note": "[Muscimol]", "parasite growth": "154 ± 28"},
      {"smiles": "CN1C[C@H](CNC(=O)OCc2ccccc2)C[C@@H]2c3cccc4c3c(cn4C)C[C@H]21", "note": "[Metergoline]", "parasite growth": "71 ± 0.52"},
      {"smiles": "O=C(O)C1=CCCN(CCOC(c2ccc(C(F)(F)F)cc2)c2ccc(C(F)(F)F)cc2)C1", "note": "[CI 966 hydrochloride]", "parasite growth": "137 ± 5.2"},
      {"smiles": "c1ccc(CCCCN2CCC(c3ccccc3)CC2)cc1", "note": "[4-PPBP maleate]", "parasite growth": "82.8 ± 5.3"},
      {"smiles": "C=CCN1CC[C@]23c4c5ccc(O)c4O[C@H]2/C(=N/NC(=O)c2ccccc2)CC[C@@]3(O)[C@H]1C5", "note": "[Naloxone benzoylhydrazone]", "parasite growth": "108 ± 34"},
      {"smiles": "COC(=O)/C=C/C(=O)N[C@@H]1CC[C@@]2(O)[C@H]3Cc4ccc(O)c5c4[C@@]2(CCN3CC2CC2)[C@H]1O5", "note": "[β-Funaltrexamine hydrochloride]", "parasite growth": "74.5 ± 28"},
      {"smiles": "Cc1cc(SCc2sc(-c3ccc(C(F)(F)F)c(F)c3)nc2C)ccc1OCC(=O)O", "parasite growth": "79.2 ± 4.8"},
      {"smiles": "COc1cc2c(cc1OC)C1CC(=O)C(CC(C)C)CN1CC2", "note": "(stereo not drawn) [Tetrabenazine]", "parasite growth": "132 ± 1.5"},
      {"smiles": "CC(CN)CC(=O)O", "note": "(stereo not drawn) [3-Methyl-GABA]", "parasite growth": "119 ± 4.7"},
      {"smiles": "O=Cc1cn(Cc2ccc(Cl)cc2)c2ccccc12", "note": "[Oncrasin 1]", "parasite growth": "113 ± 44"},
      {"smiles": "CCC(Oc1ccc(Cl)cc1)C(=O)OC1C[C@H]2CC[C@@H](C1)N2C", "note": "(stereo partly drawn) [SM-21 maleate]", "parasite growth": "95.2 ± 2.9"},
      {"smiles": "NC(=S)N/N=C/c1coc2ccccc2c1=O.[Cl][Cu][Cl]", "parasite growth": "37.1 ± 24"},
      {"smiles": "C(=C\\c1ccccc1)/CN1CCN(CCOC(c2ccccc2)c2ccccc2)CC1", "parasite growth": "16.2 ± 8.1"},
      {"smiles": "O=C(O)CCC(CP(=O)(O)O)C(=O)O", "note": "(stereo not drawn) [PMPA (NAALADase inhibitor)]", "parasite growth": "126 ± 9.3"},
      {"smiles": "O=c1cccc2n1C[C@@H]1CNC[C@H]2C1", "note": "[(-)-Cytisine]", "parasite growth": "128 ± 26"},
      {"smiles": "CC(C)C[C@H]1C(=O)N2CCC[C@H]2[C@]2(O)O[C@](NC(=O)[C@@H]3C=C4c5cccc6[nH]c(Br)c(c56)C[C@H]4N(C)C3)(C(C)C)C(=O)N12", "note": "[Bromocriptine mesylate]", "parasite growth": "13.6 ± 8.4"},
      {"smiles": "C/C(O)=C(\\C#N)C(=O)Nc1cc(Br)ccc1Br", "parasite growth": "130 ± 7.2"},
      {"smiles": "CCCCC1(C2CCCC2)Cc2cc(OCCCC(=O)O)c(Cl)c(Cl)c2C1=O", "note": "(stereo not drawn)", "parasite growth": "124 ± 5"},
      {"smiles": "Cc1[nH]c2ccc(O)cc2c1CCN", "note": "[2-Methyl-5-hydroxytryptamine hydrochloride]", "parasite growth": "139 ± 37"},
      {"smiles": "COc1ccc(C(=O)c2c(C)n(CCN3CCOCC3)c3cc(I)ccc23)cc1", "parasite growth": "149 ± 18"},
      {"smiles": "Cn1cc(C(=O)C(=O)N[C@H]2CN3CCC2CC3)c2ccccc21", "parasite growth": "96.5 ± 6.7"},
      {"smiles": "C[N+](C)(C)CC#CCN1CCCC1=O", "note": "[Oxotremorine M]", "parasite growth": "172 ± 41"},
      {"smiles": "CC1=NN=C(c2ccc(N)cc2)c2cc3c(cc2C1)OCO3", "parasite growth": "47.2 ± 4.7"},
      {"smiles": "CC(C)NCC(O)c1ccc(N)c(C#N)c1", "note": "(stereo not drawn) [Cimaterol]", "parasite growth": "130 ± 2.8"},
      {"smiles": "Oc1ccc2c3c1O[C@H]1c4[nH]c5ccccc5c4C[C@@]4(O)[C@@H](C2)N(CC2CC2)CC[C@]314", "note": "[Naltrindole hydrochloride]", "parasite growth": "148 ± 35"},
      {"smiles": "C1CCc2nnnn2CC1", "note": "[Pentylenetetrazole]", "parasite growth": "110 ± 22"},
      {"smiles": "CCCCCCC[n+]1ccc(-c2cc[n+](CCCCCCC)cc2)cc1", "note": "[DHBP dibromide]", "parasite growth": "86.1 ± 44"},
      {"smiles": "O=C1CSC(c2ccccc2Cl)c2cc(Cl)ccc2N1", "note": "(stereo not drawn)", "parasite growth": "153 ± 4.7"},
      {"smiles": "C[C@@H]1CC[C@H]2[C@@H](C)C(=O)O[C@@H]3O[C@@]4(C)CC[C@@H]1[C@]32OO4", "note": "[Artemisinin]", "parasite growth": "31.6 ± 8.8"}
    ]}
  ]
}
